Results reported in the supplement of paper PMC10646978.
± gives the standard deviation.

Tests used:
Conditions in all cases: modulator concentration 10 µM
[1] = test system: RAW-Dual (murine macrophage reporter line); assay: NF-kB reporter (SEAP) activity fold change vs agonist alone; higher = enhanced NF-kB activity
Summary of the method: (§1)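 RAW-Dual murine macrophage reporter cells were seeded at 50 000 per well in 384-well plates and pre-incubated 1 hour at 37 °C with compound pin-transferred to 10 μM final. After 1 hour, a PRR agonist was added and cells incubated overnight. Supernatant NF-κB (SEAP, QUANTI-Blue, 620 nm absorbance) and IRF (Lucia luciferase, QUANTI-Luc, luminescence) signals were divided by the mean agonist-only control on the same plate to give fold change. Two replicate plates were averaged, with errors by propagation.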

[2] = test system: RAW-Dual (murine macrophage reporter line); assay: IRF reporter (Lucia luciferase) activity fold change vs agonist alone; higher = enhanced IRF activity
Summary of the method: as §1

[3] = test system: RAW-Dual (murine macrophage reporter line); assay: viability score (confluency relative to resting cells, overnight) (fraction); higher = more viable, active = viable (0.7 or more)
Summary of the method: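 Two confluency masks, generated with IncuCyte software over all imaged wells, were applied to IncuCyte images of RAW-Dual macrophages. The cells, in 384-well plates, had been exposed overnight to 10 μM final compound. The viability score is confluency as a fraction of resting cells, and a compound met the cutoff only with both masks above 70% of resting cells.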

[4] = agonist: CpG ODN 1826 0.5 ug/mL

SMILES | NF-kB reporter [1, 4] | NF-kB reporter ([1]; agonist: LPS 0.1 ug/mL) | NF-kB reporter ([1]; agonist: MPLA […]) | IRF reporter ([2]; agonist: 3'3'-cGAMP 10 ug/mL) | IRF reporter ([2]; agonist: LPS 0.1 ug/mL) | IRF reporter ([2]; agonist: MPLA […]) | viability score [3]
OC(CNC1CCCCC1)Cn1c2ccc(Cl)cc2c2cc(Cl)ccc21 (configuration not stated) | 0.137 ± 0.03 | 0.219 ± 0.037 | 0.613 ± 0.042 | 0.11 ± 0.058 | 0.302 ± 0.018 | 0.436 ± 0.12 | 0.0501 (inactive)
CC(Cc1ccc(O)c(O)c1)C(C)Cc1ccc(O)c(O)c1 (configuration not stated) | 1.16 ± 0.31 | 0.645 ± 0.057 | 1.31 ± 0.094 | 0.0338 ± 0.0028 | 0.509 ± 0.062 | 0.544 ± 0.055 | 0.618 (inactive)
Cc1ccc(COc2cccc(C=C3SC(=S)NC3=O)c2)cc1 | 0.611 ± 0.06 | 0.803 ± 0.13 | 0.992 ± 0.088 | 0.793 ± 0.08 | 1.18 ± 0.069 | 1.3 ± 0.11 | 1.02 (active)
Cc1cccc(C)c1N(CC(=O)Nc1ccc(-c2ncon2)cc1)C(=O)C1CCS(=O)(=O)CC1 | 1.06 ± 0.083 | 0.939 ± 0.075 | 1.05 ± 0.024 | 0.976 ± 0.098 | 0.997 ± 0.13 | 0.982 ± 0.086 | 0.999 (active)
Cc1cccc(CCC(=O)N2CCCC(Oc3ccnc(C)n3)C2)c1 (configuration not stated) | 1.02 ± 0.09 | 1.14 ± 0.11 | 1.06 ± 0.15 | 0.731 ± 0.057 | 1.19 ± 0.085 | 1.16 ± 0.24 | 0.963 (active)
O=C(Nc1ccccc1Cl)c1ccc(OCC2CCCO2)nc1 (configuration not stated) | 1.17 ± 0.066 | 1.06 ± 0.12 | 0.981 ± 0.026 | 1.3 ± 0.35 | 1 ± 0.058 | 0.976 ± 0.098 | 0.999 (active)
O=C(CCC(=O)OCC(=O)c1cccs1)Nc1ccc(Oc2ccccc2)cc1 | 0.756 ± 0.064 | 0.842 ± 0.054 | 1.04 ± 0.12 | 0.995 ± 0.05 | 1.22 ± 0.085 | 1.38 ± 0.13 | 1 (active)
O=C(NCCc1nc(C2CC2)cc(C(F)(F)F)n1)c1c(F)cccc1Cl | 1.01 ± 0.079 | 1.11 ± 0.087 | 0.943 ± 0.11 | 1.01 ± 0.053 | 1.13 ± 0.086 | 1.07 ± 0.12 | 1 (active)
O=C(O)C(=O)O.c1ccc(SCCc2ccncc2)cc1 | 1.06 ± 0.12 | 1.04 ± 0.076 | 1 ± 0.056 | 1.05 ± 0.24 | 1.07 ± 0.09 | 1.19 ± 0.17 | 1 (active)
Cc1cc(-c2ccccc2)nnc1NCCN1CCOCC1.Cl.Cl | 1.19 ± 0.28 | 1.04 ± 0.1 | 1 ± 0.073 | 0.966 ± 0.049 | 1.28 ± 0.14 | 1.27 ± 0.12 | 0.989 (active)
O=C(NCC1(c2ccc(F)cc2)CCOCC1)c1cnc2ccccc2n1 | 1.01 ± 0.05 | 1.1 ± 0.094 | 1.02 ± 0.12 | 1.08 ± 0.06 | 1.2 ± 0.093 | 1.42 ± 0.12 | 1.01 (active)
Ic1ccc(N=Cc2ccc(C=Nc3ccc(I)cc3)cc2)cc1 | 1.03 ± 0.081 | 0.868 ± 0.083 | 0.997 ± 0.097 | 0.954 ± 0.038 | 1.24 ± 0.19 | 1.44 ± 0.23 | 1.02 (active)
O=C(O)c1nn(-c2ccccc2)c(=O)c2ccccc12 | 1.12 ± 0.13 | 1.1 ± 0.099 | 1.03 ± 0.027 | 0.955 ± 0.034 | 0.953 ± 0.086 | 0.953 ± 0.26 | 1 (active)
O=C(NCC(F)(F)F)c1ccc(OCC2CCOCC2)nc1 | 0.911 ± 0.044 | 0.87 ± 0.093 | 1.09 ± 0.064 | 0.937 ± 0.044 | 1.3 ± 0.24 | 1.51 ± 0.46 | 0.993 (active)
O=C(O)c1ccccc1O | 1.03 ± 0.23 | 1.04 ± 0.18 | 0.923 ± 0.052 | 0.925 ± 0.03 | 1.34 ± 0.12 | 1.23 ± 0.094 | 0.995 (active)
COC(CNS(=O)(=O)Cc1ccccc1)c1ccc(Cl)s1 (configuration not stated) | 0.959 ± 0.056 | 1.02 ± 0.084 | 0.922 ± 0.052 | 1.24 ± 0.1 | 1.12 ± 0.071 | 1.16 ± 0.35 | 0.639 (inactive)
O=C(CC1(Cc2ccc(I)cc2)C(=O)c2ccccc2C1=O)c1ccccc1 | 0.803 ± 0.073 | 0.876 ± 0.046 | 1.02 ± 0.091 | 0.953 ± 0.044 | 1.42 ± 0.12 | 1.59 ± 0.17 | 0.996 (active)
O=C(CN1CCN(c2ccccc2F)C1=O)N1CCCC(Oc2ccncn2)C1 (configuration not stated) | 0.874 ± 0.21 | 0.941 ± 0.052 | 0.992 ± 0.092 | 0.507 ± 0.025 | 0.968 ± 0.15 | 1.13 ± 0.27 | 0.547 (inactive)
O=C(Nc1cc(C(F)(F)F)cc(C(F)(F)F)c1)c1c(F)cccc1F | 0.953 ± 0.099 | 1.07 ± 0.075 | 0.911 ± 0.069 | 0.987 ± 0.07 | 1.29 ± 0.14 | 1.07 ± 0.072 | 1.01 (active)
COc1ccccc1OCC(O)CN1CCN(CC(=O)Nc2c(C)cccc2C)CC1 (configuration not stated) | 0.99 ± 0.087 | 0.943 ± 0.089 | 1.06 ± 0.056 | 0.967 ± 0.092 | 0.996 ± 0.061 | 0.936 ± 0.078 | 1 (active)
CCS(=O)(=O)O.COC(=O)c1ccc2c(c1)NC(=O)/C2=C(\Nc1ccc(N(C)C(=O)CN2CCN(C)CC2)cc1)c1ccccc1 | 0.115 ± 0.027 | 0.886 ± 0.044 | 2.23 ± 0.18 | 0.036 ± 0.002 | 0.177 ± 0.025 | 0.241 ± 0.028 | 0.839 (active)
CS(=O)(=O)O.N#CC1(c2ccc(NC(=O)c3cccnc3NCc3ccncc3)cc2)CCCC1 | 0.394 ± 0.03 | 0.69 ± 0.033 | 0.547 ± 0.052 | 0.396 ± 0.019 | 1 ± 0.074 | 0.99 ± 0.083 | 0.992 (active)
CS(=O)(=O)N1CCCCC1C(=O)N(CC1CCCO1)c1nc2c(F)cccc2s1 (configuration not stated) | 0.814 ± 0.072 | 1.02 ± 0.1 | 0.773 ± 0.054 | 1.24 ± 0.078 | 1.19 ± 0.077 | 1.23 ± 0.16 | 0.966 (active)
O=C(NCCN1CCOCC1)c1ccccc1Br | 0.967 ± 0.081 | 1.13 ± 0.089 | 0.952 ± 0.035 | 1.02 ± 0.15 | 1.13 ± 0.12 | 0.897 ± 0.18 | 0.997 (active)
CCc1ccccc1Nc1nc(-c2sc(NC(C)=O)nc2C)cs1 | 0.65 ± 0.1 | 0.555 ± 0.052 | 0.582 ± 0.048 | 0.778 ± 0.028 | 1.3 ± 0.3 | 1.42 ± 0.26 | 0.536 (inactive)
CC(C)NC(=N)NC(=N)Nc1ccc(Cl)cc1 [Prestw-999] | 0.806 ± 0.053 | 1.33 ± 0.1 | 1.27 ± 0.087 | 0.994 ± 0.059 | 1.18 ± 0.12 | 0.954 ± 0.3 | 0.994 (active)
